The values that follow come from ChEMBL document CHEMBL4513146, “CO-ADD screening of Karazin Kharkiv National University (Ukraine) compounds”.

Molecules are shown by their SMILES. Results with a measured potency or affinity are listed apart.

The subject of the first test is Staphylococcus aureus. The following applies: Concentration 32 ug.mL-1;; ASSAY_TEST Inhibition of Bacterial Growth; detection method Absorption (OD600); MEDIA CAMHB; plate type 384well; NBS; CORNING #3640; time 18 hr.
Consider `CCc1ccc(Cn2c(=O)c3sccc3n3c(SCc4cccc(C(F)(F)F)c4)nnc23)cc1`, for which the Inhibition is recorded as 5.26%.

With `COc1cc(NC(=O)Cn2nc3c4c5c(sc4ncn3c2=O)CCCC5)cc(OC)c1`, the Inhibition is on record as -0.84%.

As to `O=c1c2nnc(SCc3ccc(F)cc3)n2ccn1-c1ccc(Br)cc1`, the Inhibition worked out at 3.87%.

As for `O=C(CSc1nnc2c(=O)n(-c3ccccc3)ccn12)Nc1cccc(F)c1`, the Inhibition was found to be 13%.

On to `COC(=O)c1cccc(NC(=O)Cn2nc3c(Oc4ccccc4)nccn3c2=O)c1`, for which the Inhibition worked out at 3.03%.

On to `COc1cc(NC(=O)Cn2nc3c(N4CCCC4)nccn3c2=O)cc(OC)c1`, for which the Inhibition amounted to 5.55%.

Consider `O=c1n(Cc2ccc3c(c2)OCO3)nc2ccc(-c3ccccc3)nn12`, for which the Inhibition is on record as 12.41%.

For the compound `COc1cccc(C(=O)Cn2nc3n(CCC(C)C)c(=O)c4sccc4n3c2=O)c1`, the Inhibition is listed as -4.77%.

Turning to `O=C(Cn1nc2ccc(Sc3cccc(F)c3)nn2c1=O)NCc1ccc(Cl)cc1`, the Inhibition is 1.01%.

Take `O=C(Cn1nc2c3cc(-c4ccccc4)nn3ccn2c1=O)N1CCCc2ccccc21`: the Inhibition was 4.94%.

As for `Cc1cc2nn(CC(=O)Nc3ccc(F)cc3F)c(=O)n2c(Nc2ccc(F)c(C)c2)n1`, the Inhibition was found to be 5.82%.

Turning to `CC(C)c1nnc2c(=O)n(CC(=O)Nc3ccc(Cl)c(Cl)c3)c3ccccc3n12`, the Inhibition was 8.95%.

As to `O=C(Cn1nc2ccc(SCc3ccc(Cl)cc3)nn2c1=O)Nc1ccccc1C(F)(F)F`, the Inhibition amounted to 4.98%.

For `O=C(Cn1nc2c(Oc3ccccc3)nccn2c1=O)Nc1ccc(F)cc1F`, the Inhibition is given as 6.01%.

In the case of `Cc1ccc(CN(c2ccc(F)cc2)S(=O)(=O)c2ccc3nnc(C)n3c2)cc1`, the Inhibition was -8.78%.

Consider `CN(C(=O)Cn1nc2n(Cc3cccs3)c(=O)c3sccc3n2c1=O)c1ccccc1`, for which the Inhibition is -14.76%.

On to `Cc1ccc(Sc2nccn3c(=O)n(CC(=O)N4CCN(c5ccc(F)cc5)CC4)nc23)c(C)c1`, for which the Inhibition was -13.09%.

Consider `O=C(Cn1nc2ccc(Sc3cccc(F)c3)nn2c1=O)Nc1ccc2c(c1)OCCO2`, for which the Inhibition was found to be 11.29%.

With `O=c1n(Cc2ccccc2F)nc2ccc(S(=O)(=O)N3CCCCCC3)cn12`, the Inhibition is 2.98%.

Regarding `COc1ccc(CN(c2cc(C)cc(C)c2)S(=O)(=O)c2cccn3c(C)nnc23)cc1`, the Inhibition is given as -21.45%.

As for `Cc1nnc2c(=O)n(CC(=O)NC3CCCC3)c3ccccc3n12`, the Inhibition was determined as 4.23%.

Consider `COc1cccc(-c2noc(Cn3nc4ccc(-c5ccc(C)c(C)c5)nn4c3=O)n2)c1OC`, for which the Inhibition was 6.16%.

On to `Cc1cccc(Oc2nccn3c(=O)n(CC(=O)N4CCN(c5ccccc5F)CC4)nc23)c1C`, for which the Inhibition is reported as -3.04%.

For the compound `COc1cccc(CN(c2ccc(C(C)C)cc2)S(=O)(=O)c2cccn3cnnc23)c1`, the Inhibition is on record as 7.94%.

In the case of `Cc1ccccc1Oc1nccn2c(=O)n(CC(=O)Nc3cc(Cl)ccc3Cl)nc12`, the Inhibition worked out at 0.32%.

Take `CCCc1ccc(S(=O)(=O)Nc2ccc3nncn3n2)cc1`: the Inhibition was found to be 16.11%.

On to `Cc1ccc(Nc2cc(C)n3c(=O)n(Cc4cc(=O)n5ccccc5n4)nc3n2)cc1F`, for which the Inhibition was 9.94%.

On to `COc1ccc(-c2cc3c4nn(CC(=O)Nc5cc(C)ccc5OC)c(=O)n4ccn3n2)cc1`, for which the Inhibition came out at 1.5%.

Regarding `Cc1nnc2ccc(S(=O)(=O)N(Cc3ccc(Cl)cc3)c3cccc(F)c3)cn12`, the Inhibition is recorded as 2.65%.

In the case of `Cc1cccc(CN(c2cccc(F)c2)S(=O)(=O)c2ccc3nncn3c2)c1`, the Inhibition is reported as -2.24%.

As to `COc1ccccc1NC(=O)Cn1nc2c(SCc3ccccc3)nccn2c1=O`, the Inhibition was -5.43%.

With `CCC(Sc1nnc2c(=O)n(-c3cccc(OC)c3)ccn12)C(=O)Nc1cc(OC)ccc1OC` (stereo not drawn), the Inhibition is reported as -1.04%.

As to `Cc1cc(C)cc(Nc2nc(C)cc3nn(CC(=O)NCc4ccco4)c(=O)n23)c1`, the Inhibition is on record as 4.89%.

On to `O=C(Cn1nc2ccc(-c3ccc(Cl)cc3)nn2c1=O)NC1CCCC1`, for which the Inhibition stood at 12.95%.

Turning to `COc1ccccc1N1CCN(C(=O)Cn2nc3ccc(-c4ccc(Cl)cc4)nn3c2=O)CC1`, the Inhibition is on record as 8.63%.

As to `CCCCOc1ccc(-c2cc3c4nnc(SCC(=O)Nc5cccc(C)c5C)n4ccn3n2)cc1`, the Inhibition is recorded as -5.45%.

For `Cc1ccc(-c2ccc3nn(Cc4cccc(Br)c4)c(=O)n3n2)cc1C`, the Inhibition is reported as 9.24%.

On to `CCC(C)NC(=O)CCn1c(=O)c2ccccc2n2c(=O)n(CC(=O)NCc3cccs3)nc12` (stereo not drawn), for which the Inhibition turned out to be 6.1%.

Consider `O=C(Cn1nc2n(CCc3ccccc3)c(=O)c3ccccc3n2c1=O)Nc1ccc2c(c1)OCO2`, for which the Inhibition is reported as -2.08%.

The next test concerns Escherichia coli. The following applies: Concentration 32 ug.mL-1;; ASSAY_TEST Inhibition of Bacterial Growth; detection method Absorption (OD600); MEDIA CAMHB; plate type 384well; NBS; CORNING #3640; time 18 hr.
For the compound `CCc1ccc(Cn2c(=O)c3sccc3n3c(SCc4cccc(C(F)(F)F)c4)nnc23)cc1`, the Inhibition is -0.8%.

As for `COc1cc(NC(=O)Cn2nc3c4c5c(sc4ncn3c2=O)CCCC5)cc(OC)c1`, the Inhibition was -8.54%.

On to `O=c1c2nnc(SCc3ccc(F)cc3)n2ccn1-c1ccc(Br)cc1`, for which the Inhibition is given as -5.68%.

Consider `O=C(CSc1nnc2c(=O)n(-c3ccccc3)ccn12)Nc1cccc(F)c1`, for which the Inhibition is on record as -3.48%.

For `COC(=O)c1cccc(NC(=O)Cn2nc3c(Oc4ccccc4)nccn3c2=O)c1`, the Inhibition is listed as -4.6%.

Take `COc1cc(NC(=O)Cn2nc3c(N4CCCC4)nccn3c2=O)cc(OC)c1`: the Inhibition is reported as -2.57%.

Regarding `O=c1n(Cc2ccc3c(c2)OCO3)nc2ccc(-c3ccccc3)nn12`, the Inhibition is on record as -0.49%.

Take `COc1cccc(C(=O)Cn2nc3n(CCC(C)C)c(=O)c4sccc4n3c2=O)c1`: the Inhibition is listed as -5.88%.

In the case of `O=C(Cn1nc2ccc(Sc3cccc(F)c3)nn2c1=O)NCc1ccc(Cl)cc1`, the Inhibition was found to be 1.23%.

Regarding `O=C(Cn1nc2c3cc(-c4ccccc4)nn3ccn2c1=O)N1CCCc2ccccc21`, the Inhibition is listed as 2.28%.

As for `Cc1cc2nn(CC(=O)Nc3ccc(F)cc3F)c(=O)n2c(Nc2ccc(F)c(C)c2)n1`, the Inhibition is recorded as -5.59%.

`CC(C)c1nnc2c(=O)n(CC(=O)Nc3ccc(Cl)c(Cl)c3)c3ccccc3n12`: the Inhibition amounted to 5.48%.

Consider `O=C(Cn1nc2ccc(SCc3ccc(Cl)cc3)nn2c1=O)Nc1ccccc1C(F)(F)F`, for which the Inhibition was -5.74%.

With `O=C(Cn1nc2c(Oc3ccccc3)nccn2c1=O)Nc1ccc(F)cc1F`, the Inhibition was -8.04%.

With `Cc1ccc(CN(c2ccc(F)cc2)S(=O)(=O)c2ccc3nnc(C)n3c2)cc1`, the Inhibition is -18.59%.

For the compound `CN(C(=O)Cn1nc2n(Cc3cccs3)c(=O)c3sccc3n2c1=O)c1ccccc1`, the Inhibition is listed as -16.81%.

`Cc1ccc(Sc2nccn3c(=O)n(CC(=O)N4CCN(c5ccc(F)cc5)CC4)nc23)c(C)c1`: the Inhibition is given as -20.44%.

Consider `O=C(Cn1nc2ccc(Sc3cccc(F)c3)nn2c1=O)Nc1ccc2c(c1)OCCO2`, for which the Inhibition is on record as -2.18%.

In the case of `O=c1n(Cc2ccccc2F)nc2ccc(S(=O)(=O)N3CCCCCC3)cn12`, the Inhibition is on record as -8.1%.

For `COc1ccc(CN(c2cc(C)cc(C)c2)S(=O)(=O)c2cccn3c(C)nnc23)cc1`, the Inhibition is -2.42%.

In the case of `Cc1nnc2c(=O)n(CC(=O)NC3CCCC3)c3ccccc3n12`, the Inhibition is recorded as -6.29%.

Take `COc1cccc(-c2noc(Cn3nc4ccc(-c5ccc(C)c(C)c5)nn4c3=O)n2)c1OC`: the Inhibition was -3.11%.

On to `Cc1cccc(Oc2nccn3c(=O)n(CC(=O)N4CCN(c5ccccc5F)CC4)nc23)c1C`, for which the Inhibition was -9.87%.

As for `COc1cccc(CN(c2ccc(C(C)C)cc2)S(=O)(=O)c2cccn3cnnc23)c1`, the Inhibition is -1.44%.

Take `Cc1ccccc1Oc1nccn2c(=O)n(CC(=O)Nc3cc(Cl)ccc3Cl)nc12`: the Inhibition was -4.76%.

On to `CCCc1ccc(S(=O)(=O)Nc2ccc3nncn3n2)cc1`, for which the Inhibition is 2.74%.

Regarding `Cc1ccc(Nc2cc(C)n3c(=O)n(Cc4cc(=O)n5ccccc5n4)nc3n2)cc1F`, the Inhibition is -6.14%.

For `COc1ccc(-c2cc3c4nn(CC(=O)Nc5cc(C)ccc5OC)c(=O)n4ccn3n2)cc1`, the Inhibition is on record as -0.57%.

In the case of `Cc1nnc2ccc(S(=O)(=O)N(Cc3ccc(Cl)cc3)c3cccc(F)c3)cn12`, the Inhibition was -4.46%.

For the compound `Cc1cccc(CN(c2cccc(F)c2)S(=O)(=O)c2ccc3nncn3c2)c1`, the Inhibition is on record as -9.18%.

`COc1ccccc1NC(=O)Cn1nc2c(SCc3ccccc3)nccn2c1=O`: the Inhibition was -12.47%.

Turning to `CCC(Sc1nnc2c(=O)n(-c3cccc(OC)c3)ccn12)C(=O)Nc1cc(OC)ccc1OC` (stereo not drawn), the Inhibition is on record as -13.69%.

Consider `Cc1cc(C)cc(Nc2nc(C)cc3nn(CC(=O)NCc4ccco4)c(=O)n23)c1`, for which the Inhibition is on record as -6.71%.

For the compound `O=C(Cn1nc2ccc(-c3ccc(Cl)cc3)nn2c1=O)NC1CCCC1`, the Inhibition worked out at 1.75%.

In the case of `COc1ccccc1N1CCN(C(=O)Cn2nc3ccc(-c4ccc(Cl)cc4)nn3c2=O)CC1`, the Inhibition came to 0.78%.

With `CCCCOc1ccc(-c2cc3c4nnc(SCC(=O)Nc5cccc(C)c5C)n4ccn3n2)cc1`, the Inhibition is -19.34%.

For `Cc1ccc(-c2ccc3nn(Cc4cccc(Br)c4)c(=O)n3n2)cc1C`, the Inhibition is -2.14%.

As for `CCC(C)NC(=O)CCn1c(=O)c2ccccc2n2c(=O)n(CC(=O)NCc3cccs3)nc12` (stereo not drawn), the Inhibition was -2.09%.

For the compound `O=C(Cn1nc2n(CCc3ccccc3)c(=O)c3ccccc3n2c1=O)Nc1ccc2c(c1)OCO2`, the Inhibition is listed as -8.34%.
